The source of these data is PubChem BioAssay AID504339 (National Center for Advancing Translational Sciences (NCATS), 2011).

Screen size: about 390,000 compounds; about 17,000 (4.4%) were called active. About 8% were inconclusive and are not listed. Only a selection was taken, and actives are over-represented in it overall. A number with no mark means an inactive call. Calls come from the whole dose curve; as a rule, active = well fitted inhibition curve with a large enough effect; inconclusive = small, poorly fitted or top-dose-only effect; inactive = no such curve, though single readings can be large or run the other way.
% is set by controls: 0 for no effect and ±100 for the full control effect; potency is the fitted concentration of half-maximal effect.

Chain of Lysine-specific demethylase 4A (Homo sapiens) (O75164 whole entry, looked up, the tested form may be a part): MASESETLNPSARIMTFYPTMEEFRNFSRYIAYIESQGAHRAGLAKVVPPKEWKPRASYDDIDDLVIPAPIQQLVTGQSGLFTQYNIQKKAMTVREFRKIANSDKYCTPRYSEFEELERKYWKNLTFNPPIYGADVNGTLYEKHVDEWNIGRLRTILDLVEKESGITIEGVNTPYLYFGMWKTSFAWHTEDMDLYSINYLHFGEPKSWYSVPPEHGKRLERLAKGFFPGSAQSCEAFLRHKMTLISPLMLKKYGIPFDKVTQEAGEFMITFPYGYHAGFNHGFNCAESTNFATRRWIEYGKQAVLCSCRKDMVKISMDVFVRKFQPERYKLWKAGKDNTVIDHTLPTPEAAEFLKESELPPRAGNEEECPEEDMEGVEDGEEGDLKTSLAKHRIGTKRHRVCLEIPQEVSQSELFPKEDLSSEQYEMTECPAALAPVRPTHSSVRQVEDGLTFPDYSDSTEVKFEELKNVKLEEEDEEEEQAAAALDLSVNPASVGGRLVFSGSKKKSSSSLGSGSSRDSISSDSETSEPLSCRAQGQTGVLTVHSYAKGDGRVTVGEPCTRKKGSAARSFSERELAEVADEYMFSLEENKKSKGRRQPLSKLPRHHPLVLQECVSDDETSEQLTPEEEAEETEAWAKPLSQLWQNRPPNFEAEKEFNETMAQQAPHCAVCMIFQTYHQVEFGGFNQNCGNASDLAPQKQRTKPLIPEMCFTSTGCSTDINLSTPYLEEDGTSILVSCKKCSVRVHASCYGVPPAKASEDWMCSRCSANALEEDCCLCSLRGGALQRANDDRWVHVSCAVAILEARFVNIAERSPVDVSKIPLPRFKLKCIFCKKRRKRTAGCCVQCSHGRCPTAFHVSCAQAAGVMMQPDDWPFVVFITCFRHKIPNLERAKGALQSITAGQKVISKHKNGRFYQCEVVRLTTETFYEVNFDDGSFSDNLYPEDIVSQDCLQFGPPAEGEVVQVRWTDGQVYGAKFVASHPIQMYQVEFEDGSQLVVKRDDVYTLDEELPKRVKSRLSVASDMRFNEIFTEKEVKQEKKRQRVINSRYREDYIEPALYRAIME

This experiment concerns the target Lysine-specific demethylase 4A (Homo sapiens) (UniProt O75164). Kind of experiment: qHTS Assay for Inhibitors of JMJD2A-Tudor Domain. Note: nearly all actives have a fitted effect of over 50% in size. The settings on record: AlphaScreen JMJD2A-Tudor / H3K4me3 peptide binding; series mostly up to 114 µM; activity change, negative = inhibition: at the top concentration. For orientation: Quantitative high-throughput screening tests each substance at several concentrations.
For `COc1ccc(/C=C2/C(=O)OCc3cc(OC)c(OC)cc32)c(OC)c1`, the “activity change, negative = inhibition” value is -34.3%.
Still for that read-out and setting: then `OCCNc1nc2ccccc2n1-c1ncnc2sc3c(c12)CCC3`, with -15.2%; and `Cc1c(CNC2CCCCC2)c(C(=O)O)c(C)n1Cc1cccc(Cl)c1`, with -17.4%.
`CCn1c(-c2ccoc2C)n[nH]c1=S`: the Potency is 10 µM (active).
Consider `O=S(=O)(NCCc1ccccc1)c1ccccc1`, for which the “activity change, negative = inhibition” value is -11.6%.
The same measure, in the same setting: then `FC(F)(F)c1cc(Nc2nc3ccccc3c3nncn23)ccc1Cl`, with -8.56%.
On to `Clc1cccc(Cl)c1OCCOCCNCc1ccccc1`, for which the Potency is 20 µM (active).
For the compound `Cc1ccc(NC(=O)c2oc3ccccc3c2NC(=O)Cc2cccs2)cc1`, the “activity change, negative = inhibition” value is -5.96%.
The same measure, in the same setting: the result for `O=C(Cc1ccc(Cl)cc1)NCC(c1cccs1)S(=O)(=O)c1ccc(Cl)cc1` (configuration not stated) reads -13.3%.
Consider `CCOc1ccc(CNC(=O)c2cc(=O)[nH]c3ccc(S(=O)(=O)N4CCCCC4)cc23)cc1`, for which the “activity change, negative = inhibition” value is -11.3%.
Still for that read-out and setting: the result for `Cc1c(C(=O)Nc2cccc(Cl)c2)oc2ccc(S(=O)(=O)N3CCOCC3)cc12` reads -11.9%; that for `Cc1oc(-c2ccccc2Cl)[n+]([O-])c1C`, -11.7%.
Take `O=C1CCCc2cc(S(=O)(=O)N3CCCC(C(=O)NCc4ccccc4)C3)ccc2N1` (configuration not stated): the “activity change, negative = inhibition” value was -0.647%.
Still for that read-out and setting: the result for `N#C/C(=C\c1ccccc1F)c1nc2ccccc2c(=O)[nH]1` reads -15.7%.
Consider `COc1ccc(CNC(=O)c2cc3c(s2)-c2ccccc2OC3)cc1`, for which the “activity change, negative = inhibition” value is -8.73%.
As for `CCc1ccccc1NC(=O)Cn1c(=O)n(-c2cccc(C)c2)c(=O)c2c1c1cc(OC)ccc1n2C`, the “activity change, negative = inhibition” value was 7.93%.
The same measure, in the same setting: then `COc1ccc(OC)c(NC(=O)CSc2nc3ccccc3nc2N2CCCCC2)c1`, with -8.59%.
On to `Cc1ccc(C(=O)N2CC(=O)Nc3ccc(F)cc3C2c2ccc(F)cc2)cc1` (configuration not stated), for which the “activity change, negative = inhibition” value is -6.29%.
Same read-out and setting: then `O=C(CN1C(=O)/C(=C\c2ccc(C(F)(F)F)cc2)Sc2ccccc21)NCc1ccco1`, with -13.2%; and `COC(=O)c1c(NC(=O)c2c(Cl)cnn2C)sc(C)c1C`, with -1.31%; and `Cc1ccc(NC(=O)CSc2nc3c([nH]c4ccccc43)c(=O)n2-c2ccccc2)c(C)c1`, with -9.03%.
Regarding `CCN1CCN(CCNC(=O)c2ccc(/C=C3/Sc4ccccc4N(Cc4cccc(C)c4)C3=O)cc2)CC1`, the Potency is 50.1 µM (active).
As to `Cc1ccc(S(=O)(=O)N2CC(=O)Nc3ccccc32)cc1C`, the “activity change, negative = inhibition” value was -9.3%.
Still for that read-out and setting: then `CCCn1c2ccccc2c2cnn(CC(=O)NCC3CCN(Cc4ccc(C)cc4)CC3)c(=O)c21`, with -28.4%.
Take `N#C/C(=C\C1=C(N2CCOCC2)C(=C\c2ccccc2)/CC1)C(=O)Nc1ccccc1F`: the Potency was 4.47 µM (active).
For `CCN1/C(=C\c2ccc3ccccc3[n+]2CC)Sc2cc(C)ccc21`, the Potency is 20 µM (active).
As for `CCOC(=O)c1c(NC(=O)Cc2coc3ccc(CC)cc23)sc2c1CCC2`, the “activity change, negative = inhibition” value is 5.56%.
Regarding `CC(=O)c1c(C)[nH]c(=S)c(C#N)c1-c1ccc(F)cc1`, the Potency is 5.62 µM (active).
Take `CCOc1cc(C2C(C(=O)OC(C)C)=C(C)NC3=C2C(=O)CCC3)cc([N+](=O)[O-])c1O` (configuration not stated): the “activity change, negative = inhibition” value was -4.86%.
Still for that read-out and setting: then `Cc1cccc(C)c1NC(=O)CSc1nc2c([nH]1)c(=O)n(C)c(=O)n2C`, with -7.04%.
With `CCN(CC)S(=O)(=O)c1ccc(NC(=O)c2cnc(C)cn2)cc1`, the “activity change, negative = inhibition” value was 0.664%.
On the same count and under the same terms, the result for `CCc1ccc(S(=O)(=O)c2nnn3c2nc(NCc2ccccc2OC)c2cc(Cl)ccc23)cc1` reads 2.18%; that for `O=C(NCc1ccc(Cl)cc1)c1ccc2c(c1)nnn2C1CCCC1`, -7.14%.
Same read-out and setting: the result for `COc1ccc(-c2nc3ccccc3o2)cc1NC(=O)c1cc([N+](=O)[O-])ccc1N1CCOCC1` reads -3.73%; that for `CCN1C(=O)c2ccccc2Sc2ccc(NC(=O)Cc3ccc(OC)cc3)cc21`, -25.2%.
Same read-out and setting: the result for `Cc1ccc(/C=C/C(=O)Nc2cc(S(=O)(=O)N3CCCCCC3)ccc2OCC(F)(F)F)o1` reads -8.97%.
For the compound `Cc1ccc(OCCCCN2CCCCC2)c(Br)c1`, the Potency was 0.794 µM (active).
With `O=C(CSc1ncc(-c2ccccc2)[nH]1)Nc1ccc(F)cc1F`, the “activity change, negative = inhibition” value was -25.7%.
The same measure, in the same setting: then `Cc1ccc(S(=O)(=O)N2CCOCC2)cc1C(=O)Nc1ccccc1N1CCCC1`, with -24.7%.
For `COc1ccc(NC(C(=O)Nc2cccc(C(C)=O)c2)c2ccccc2)cc1` (configuration not stated), the Potency is 17.8 µM (active).
Turning to `CC(=O)N1CCc2cc(S(=O)(=O)NC(Cc3ccccc3)C(=O)NCc3ccc(C)cc3)ccc21` (configuration not stated), the “activity change, negative = inhibition” value is -24%.
On the same count and under the same terms, the result for `Oc1ccccc1-c1nc(/C=C/c2ccc(F)cc2)no1` reads -4.81%; that for `CCN(c1ccccc1)S(=O)(=O)c1ccc(NC(=O)C(C)(C)C)cc1`, -16%; that for `O=C(CC(=O)N/N=C\c1ccc(F)cc1)NCCc1ccccc1`, 4.75%.
The same measure, in the same setting: the result for `O=C(CN1CCCCCC1)Nc1c(Cl)cc(Cl)cc1Cl` reads -3.93%.
Regarding `O=C(O)C(c1ccccc1)N1C(=O)/C(=C\c2ccc(-c3cccc(Cl)c3)o2)SC1=S` (configuration not stated), the Potency was 20 µM (active).
Same read-out and setting: the result for `CCOC(=O)c1[nH]cnc1C(=O)NC1CCCCC1` reads 3.98 µM (active).
Consider `Cc1c(Cl)cccc1NC(=O)C1CCCN(C(=O)c2cnn(-c3ccccc3)c2-n2cccc2)C1` (configuration not stated), for which the “activity change, negative = inhibition” value is -23.2%.
Regarding `O=C(NCc1ccccc1Cl)C1=Cc2cc(Br)ccc2OC1`, the “activity change, negative = inhibition” value was 1.6%.
The same measure, in the same setting: the result for `CC(C)(C)c1ccc(OCC(=O)N2CCC(c3nc4ccccc4s3)CC2)cc1` reads -13.2%; that for `Cc1cccc(OCC(=O)N(Cc2ccc(C(C)C)cc2)Cc2ccco2)c1C`, 14.5%; that for `Cc1ccc(NC(=O)CN2c3ccccc3S(=O)(=O)c3ccccc32)cc1F`, -10.6%.
The same measure, in the same setting: then `O=C(CN1C(=O)COc2ccc(S(=O)(=O)N3CCOCC3)cc21)N1CCN(c2cccc(Cl)c2)CC1`, with -21.2%.
Take `CCc1cc2c(cc3c(=O)n(CC(=O)NCCc4ccc(OC)c(OC)c4)ncn32)s1`: the Potency was 89.1 µM (active).
As to `N#Cc1nc(NCc2ccc(Cl)c(Cl)c2)c2ncn(CCCO)c2n1`, the “activity change, negative = inhibition” value was -21.3%.
On the same count and under the same terms, the result for `COc1cc(C(=O)N2CCC(c3ccncc3)CC2)cc(OC)c1OC` reads 8.67%; that for `OC(COc1ccc(CN2CCSCC2)cc1)CN1CCCCC1` (configuration not stated), -8.63%.
